Holding throughout (assay): Cytotoxic Profiling of Annotated Libraries Using Quantitative High-Throughput Screening (AID 1296008); note: nearly all actives have a fitted effect of over 60% in size
Common to all, as to conditions: Five cell lines viability, CellTiter-Glo ATP luminescence, 48-72 h; max response: hits give low values

One assay deals with HaCat. In outline:
(§1)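 Compounds were pin-transferred onto cells and incubated 48 or 72 hr at 37 degree Celsius, 95% humidity. CellTiter-Glo was added, plates sat 10 min at room temperature, then ATP-coupled luminescence was imaged as the viability read-out.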

Another assay deals with KB-3-1. The method in brief: as §1
The subject of the next assay is NIH3T3. The method in brief: as §1

Results filed as inconclusive are left out. Unmarked numbers belong to inactive results. Activity calls are given as the source filed them. Calls come from the whole dose curve; as a rule, active = well fitted inhibition curve with a large enough effect; inconclusive = small, poorly fitted or top-dose-only effect; inactive = flat fitted curve, though single readings scatter.
% is set by controls: 0 for no effect and ±100 for the full control effect; potency is the fitted concentration of half-maximal effect.

Turning to `CC(C)=CC/C=C(\C)[C@H]1CC[C@]2(C)[C@@H]1[C@H](O)C[C@@H]1[C@@]3(C)CC[C@H](O)C(C)(C)[C@@H]3[C@@H](O[C@@H]3O[C@H](CO)[C@@H](O)[C@H](O)[C@H]3O)C[C@]12C`, the figures for the max response in the assay with HaCat and with NIH3T3 were 4.08% and -21.6%, respectively. Moreover, the call in the assay with KB-3-1 was inactive.
In the case of `NC1CCC(Nc2cc(-c3cccc(NCc4cccc(F)c4)n3)c(Cl)cn2)CC1` (stereo not drawn), the Potency is 1.03 µM (active) with HaCat, 0.366 µM (active) in the assay on KB-3-1 and 1.16 µM (active) in the assay on NIH3T3.
In the same order, the values of `O=C(/C=C/c1cccc(S(=O)(=O)Nc2ccccc2)c1)NO` are 5.02 µM (active), 2.82 µM (active) and 7.96 µM (active).
On to `N#C[C@@H]1C[C@H](F)CN1C(=O)CNC1[C@H]2CN(C(=O)c3ccc(F)cc3)C[C@@H]12` (stereo partly drawn), for which the max response in the assay with HaCat was -7.89%; in the assay on KB-3-1 it was 1.86%; in the assay with NIH3T3 it was -2.06%.
On to `O=C(COc1cccc2c(=O)[nH]ccc12)c1ccccc1`, for which the max response in the assay with HaCat was -15.5%; in the assay with KB-3-1, 7.28%; in the assay with NIH3T3, 1.93%.
Regarding `O=C(O)/C=C/c1cc2c(cc1O[C@@H]1O[C@H](CO)[C@@H](O)[C@H](O)[C@H]1O)OCO2`, the results for the max response with HaCat, with KB-3-1 and in the assay on NIH3T3 were 0.0176%, 8.77% and 4.44%, respectively.
Consider `C=C(C)[C@@H]1CC[C@]2(C)CC[C@]3(C)[C@H](CC[C@@H]4[C@@]5(C)CC[C@@H](O)C(C)(C)[C@@H]5CC[C@]43C)[C@@H]12`, for which the results for the max response in the assay on HaCat, in the assay on KB-3-1 and in the assay on NIH3T3 were 0.908%, -4.19% and 1.04%, respectively.
`O=C(/C=C/c1ccc(O)cc1)OC1[C@H](O)CC(O)(C(=O)O)C[C@H]1O` (stereo partly drawn): the max response in the assay on HaCat was 1.01%; in the assay with KB-3-1, 2.34%; in the assay with NIH3T3, -9.08%.
In the same order, the values of `O=S(=O)(c1ccc(S(=O)(=O)n2cnc3ccccc32)cc1)N1CCCCCC1` are -9.6%, 6.01% and -4.79%.
On to `CCn1c(=O)c(-c2ccn[nH]2)cc2c(C)nc(N)nc21`, for which the Potency with HaCat is 2.59 µM (active); with KB-3-1 it was 7.31 µM (active); in the assay on NIH3T3, 1.84 µM (active).
In the same order, the values of `CN1c2ccccc2C(=O)N2CCC3c4ccccc4NC3C21` (stereo not drawn) are 2.02 µM (active), 3.6 µM (active) and 7.18 µM (active).
In the case of `COc1ccc(CCC(=O)c2c(O)cc(O)cc2O[C@@H]2O[C@H](CO)[C@@H](O)[C@H](O)[C@H]2O)cc1`, the max response was -11.7% with HaCat, 8.59% with KB-3-1 and -8.41% in the assay on NIH3T3.
Take `C=C1C(=O)O[C@@H]2/C=C(\C)C(=O)/C=C/[C@](C)(O)C[C@@H](OC(=O)C(C)C)[C@@H]12`: the Potency in the assay with HaCat is 2.02 µM (active); in the assay with KB-3-1 it was 7.18 µM (active); in the assay on NIH3T3, 2.55 µM (active).
Turning to `CC12CCC3c4ccc(OC5OC(C(=O)O)C(O)C(O)C5O)cc4CCC3C1CCC2O` (stereo not drawn), the max response in the assay on HaCat was 0.389%; with NIH3T3, 3.14%. The compound was called inactive in the assay on KB-3-1.
For the compound `CN1CCN(C2CCC(n3cc(-c4ccc(Oc5ccccc5)cc4)c4c(N)ncnc43)CC2)CC1` (stereo not drawn), the Potency in the assay with HaCat was 1.03 µM (active); with KB-3-1, 20.6 µM (active); with NIH3T3 it was 0.326 µM (active).
Take `CC[C@@H](O)C[C@@H]1C(C)=C[C@@H]2CCCC[C@@H]2[C@@]1(C)C(=O)O`: the max response in the assay with HaCat is -3.74%; with NIH3T3, -7.4%. In addition, the call in the assay with KB-3-1 was inactive.
In the case of `COC(=O)C1=C2Nc3ccccc3C23CCN2CCCC(C(C)O)(C1)C23` (stereo not drawn), the max response is -21.7% with HaCat, 6.23% with KB-3-1 and 1.02% in the assay on NIH3T3.
On to `N#Cc1ccc(C(=O)N2CCC3(CC2)N=C(N)c2c(F)ccc(F)c2N3)cn1`, for which the max response with HaCat was 2.01%; in the assay on KB-3-1 it was -9.49%; in the assay on NIH3T3, -5.13%.
On to `CCN1CCN(Cc2ccc(NC(=O)c3ccc(C)c(/C=C/c4cnc5[nH]ccc5c4OC)c3)cc2C(F)(F)F)CC1`, for which the Potency in the assay with HaCat is 5.8 µM (active); in the assay with KB-3-1, 18.4 µM (active); in the assay on NIH3T3, 5.17 µM (active).
Take `COc1ccc(C2(O)CCC(N3CC[C@@H](NC(=O)CNC(=O)c4cccc(C(F)(F)F)c4)C3)CC2)cn1` (stereo partly drawn): the results for the max response in the assay on HaCat, with KB-3-1 and in the assay on NIH3T3 were 0.0677%, -12.4% and -3.76%, respectively.
As to `C[C@@H]1O[C@@H](O[C@H]2[C@H](O[C@H]3[C@H](O)[C@@H](C(=O)O)O[C@@H](O[C@H]4CC[C@@]5(C)C(CC[C@]6(C)C5CC[C@]57OC[C@@]8(CCC(C)(C)CC85)[C@H](O)C[C@]76C)C4(C)C)[C@@H]3O[C@@H]3O[C@H](CO)[C@@H](O[C@@H]4OC[C@@H](O)[C@H](O)[C@H]4O)[C@H](O)[C@H]3O)O[C@H](CO)[C@H](O)[C@@H]2O)[C@H](O)[C@H](O)[C@H]1O` (stereo partly drawn), the max response with HaCat was 1.4%; in the assay on NIH3T3, 2.61%. Further, the compound was classed as inactive in the assay with KB-3-1.

Source of the values: PubChem BioAssay (NCATS).
